Results as given in PubChem BioAssay (EPA / NIEHS).
Inconclusive results are not listed. Calls of active or inactive are those of the source. How the source made its calls, unless noted: active means hit-call score of the fitted dose curve at least 0.9, where 1 is the maximum; inconclusive means response in the unintended direction; inactive means score below 0.9.

tested on: not listed separately; test: Tanguay_ZF_120hpf_NC_legacy: (Legacy) Oregon State University Tanguay Lab 120 Hour Post-fertilization zebrafish Assay for Notochord and Tail Malformation (AID 2283656); details: not given
In short: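 Binary scoring of notochord distortion by brightfield microscopy; embryos dying were not scored. Wild-type Tropical 5D embryos, chorion removed, exposed singly and statically from 6 to 120 hpf, 28C, sealed, 0.64% DMSO.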

| SMILES | outcome |
| --- | --- |
| CCCCCCCCCC[N+](C)(C)[O-] | inactive |
| Cc1ccc(-c2cc(C(F)(F)F)nn2-c2ccc(S(N)(=O)=O)cc2)cc1 | inactive |
| O=C(NS(=O)(=O)/C=C/c1cccs1)c1ccc(F)cc1Br | inactive |
| CCCCCCCC(=O)OC | inactive |
| CC(=O)OC1CC(C)OC(C)O1 (centres undefined) | inactive |
| Cc1cc(SC2=C(O)C[C@@](CCc3ccc(N)cc3)(C(C)C)OC2=O)c(C(C)(C)C)cc1CO | inactive |
| O=[Si]=O | inactive |
| C/C=C/c1ccc(OC)cc1 | inactive |
| CN(C)C(=O)NC1(c2ccccc2)CCN(CCC[C@]2(c3ccc(Cl)c(Cl)c3)CCCN(C(=O)c3ccccc3)C2)CC1 | inactive |
| Cc1occc(=O)c1O | inactive |
| CCCCCCCCCCCCCCCCO | inactive |

read-out: solute carrier (SLC10A1), SLC10A1 (gene 6554); test: LTEA_HepaRG_SLC10A1: Life Technologies and Expression Analysis (LTEA) Assay for solute carrier (SLC10A1) using HepaRG (AID 2283657; active means hit-call score of the fitted dose curve at least 0.9, where 1 is the maximum; inactive means score below 0.9); details: mRNA level, 48 h; actives raise or lower the signal
In short: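 Cryopreserved HepaRG cells are thawed, plated and cultured 48 h; medium is then switched to serum-free induction medium and chemicals added (8 points, max 100 uM, 0.5% DMSO). After 48 h, RNA is isolated and SLC10A1 quantified by qRT-PCR.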

| SMILES | outcome | AC50 |
| --- | --- | --- |
| CCCCCCCCCC[N+](C)(C)[O-] | inactive | – |
| CCCCC(CC)CO (centres undefined) | inactive | – |
| CCC(C)N(C)C(=O)c1cc2ccccc2c(-c2ccccc2Cl)n1 (centres undefined) | – | 37.7 µM (active) |
| Cc1occc(=O)c1O | inactive | – |

read-out: matrix metalloproteinase-1 (MMP1), MMP1 (gene 4312); test: LTEA_HepaRG_MMP1: Life Technologies and Expression Analysis (LTEA) Assay for matrix metalloproteinase-1 (MMP1) using HepaRG (AID 2283658; active means hit-call score of the fitted dose curve at least 0.9, where 1 is the maximum; inactive means score below 0.9); details: mRNA level, 48 h; actives raise or lower the signal
Method: (§1) LTEA_HepaRG is a cell based, multiplexed-readout assay that uses HepaRG, a human liver cell line, with measurements taken at 48 hours after chemical dosing on a 96-well plate.LTEA_HepaRG_MMP1 is one of 102 assay component(s) measured in the LTEA HepaRG cell culture assay. It is a marker of Fibrosis.Data from the assay component LTEA_HepaRG_MMP1 was analyzed into 1 endpoint. This assay endpoint, LTEA_HepaRG_MMP1, was analyzed with bidirectional fitting relative to DMSO as the negative control and baseline of activity. Using a type of inducible reporter, measures of mRNA induction for gain or loss-of-signal activity can be used to understand regulation of transcription factor activity. To generalize the intended target to other relatable targets, this assay endpoint is annotated to the protease intended target family, where the subfamily is matrix metalloproteinase.
(§2) A total of 1060 chemcials from the ToxCast library were tested in eight-point concentration-response experiments. Cell culture and cytotoxicity assays were conducted at Thermo Fisher Scientific's Custom Services facility (Madison, WI). A single lot of human HepaRG cells (Thermo Fisher Scientific, Frederick, MD) was used for the cell culture experiments. 96-well format collagen type I coated plates of human HepaRG cells were prepared using established methods. Briefly, cryopreserved HepaRG cells were thawed, plated at a density of approximately 100,000 cells/well in HepaRG Thaw, Plate, and General Purpose media (HPRG770, Thermo Fisher Scientific), and incubated for 48 hours. 0.5% DMSO was selected as vehicle control to balance the requisite need of DMSO in HepaRG cultures to maintain differentiation (for example, baseline metabolism, proportions of hepatocytes vs. cholangiocytes), while enabling further hepatic receptor pathway activation (for example, PXR and CAR) in response to chemical exposure. 48 hours after plating, the culture medium was replaced with HepaRG Serum-Free Incudtion Media. Cells were exposed to each test chemical in duplicate and maintained in CO2 incubators for another 48 hours. Chemical plates were thawed to room temperature and 200x concentrations of treatment groups were prepared. 8-point conentration-reponse curves were made with the highest exposure at 100 uM, followed by half-log dilutions, all in 0.5% DMSO. Each test plate contained variouse controls, induction positive controls (1mM phenobarbital), cytotoxicity positive controls ([…] aflatoxin B1), vehicle controls (0.5% DMSO), and total lysis controls (0.5% DMSO). Cell morphology images were taken using an Essen IncuCyte FLR automated microscope, with six 96-well plates imaged in about 24 minutes. Images were captured and exported and JPEG files. Spent culture media was transfered to black-well plates for the LDH assay, and remaining media was sorted at -80 C for later use. Cells were treated with RLT buffer and frozen until shipped for gene expression analysis. Total RNA was isolated from the cell suspension in 75 uL of Buffer RLT (Qiagen, Germantown, MD 20874) by Quintiles/Expression Analysis (Durham, NC) using a custom isolation procedure. Total RNA from each plate well was transferred to a preamplification plate. Fluidigm's 96.96 Dynamic ArrayTM (Fluidigm, Amsterdam, the Netherlands) technology was used for gene expression analyses by quantitative reverse transcription polymerase chain reaction (qRT-PCR, performed by Quintiles/Expression Analysis, Durham, NC)89. Standard TaqManTM Assays (Applied Biosystems/ThermoFisher Scientific, Foster City, CA) were used to assess the expression of 93 genes selected based on their selectivity and sensitivity to important hepatic receptors known to be modulated by environmental chemicals; importance in human hepatocyte functionality; and hepatotoxicity. […]

| SMILES | outcome |
| --- | --- |
| CCCCCCCCCC[N+](C)(C)[O-] | inactive |
| CCCCC(CC)CO (centres undefined) | inactive |
| CCC(C)N(C)C(=O)c1cc2ccccc2c(-c2ccccc2Cl)n1 (centres undefined) | inactive |
| Cc1occc(=O)c1O | inactive |

tested on: Thyroperoxidase (TPO), gene 54314; test: CCTE_Simmons_AUR_rTPO: CCTE's Amplex UltraRed Assay for Thyroperoxidase (TPO) Inhibition, Simmons Lab (AID 2283662); details: not given;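 further: potency for loss of signal meaning inhibition of peroxidase activity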
In short: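 Cell-free peroxidase activity assay using rat thyroid gland microsomes with excess H2O2 (300 uM) and 25 uM Amplex UltraRed. Compounds tested from 5 nM to 87.5 uM; fluorescence measured after 30 min at 37C, analysed relative to DMSO baseline.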

| SMILES | AC50 |
| --- | --- |
| Cc1cc(Cc2ccc(N)c(C)c2)ccc1N | 0.844 µM (active) |
| C/C=C/C=C/C(=O)O | 48.8 µM (active) |
| Cc1cc(SC2=C(O)C[C@@](CCc3ccc(N)cc3)(C(C)C)OC2=O)c(C(C)(C)C)cc1CO | 0.738 µM (active) |
| S=c1[nH]c2ccccc2s1 | 0.433 µM (active) |
| C/C=C/c1ccc(OC)cc1 | 28.4 µM (active) |
| Cc1occc(=O)c1O | 21.7 µM (active) |

tested on: not listed separately; test: CCTE_Simmons_CellTiterGLO_HEK293T: Viability Assessment in CCTE's Assays for Thyroperoxidase (TPO) Inhibition, Simmons Lab (AID 2283665); details: not given;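 on AC50: cells exposed to compound for 24 h before readout; actives reduce ATP signal below DMSO vehicle meaning cytotoxicity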
In short: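 Cells were seeded overnight, then exposed to an eight-point series up to 87.5 uM final for 24 hours. CellTiter-Glo reagent was added and luminescence read after 20 min, giving ATP-based viability versus DMSO.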

| SMILES | outcome | AC50 |
| --- | --- | --- |
| Cc1cc(Cc2ccc(N)c(C)c2)ccc1N | inactive | – |
| C/C=C/C=C/C(=O)O | – | 48.8 µM (active) |
| Cc1cc(SC2=C(O)C[C@@](CCc3ccc(N)cc3)(C(C)C)OC2=O)c(C(C)(C)C)cc1CO | – | 3.9 µM (active) |
| S=c1[nH]c2ccccc2s1 | inactive | – |
| C/C=C/c1ccc(OC)cc1 | inactive | – |
| Cc1occc(=O)c1O | inactive | – |

tested on: not listed separately; test: Tanguay_ZF_120hpf_TR_legacy: (Legacy) Oregon State University Tanguay Lab 120 Hour Post-fertilization zebrafish Assay for Touch Response (AID 2283667); details: not given
In short: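 Readout is presence or absence of touch response in 120 hpf zebrafish larvae, assessed by brightfield observation after continuous static exposure at 28C. Final vehicle was 0.64% (vol/vol) DMSO.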

| SMILES | outcome | AC50 |
| --- | --- | --- |
| COC(=O)CCC(=O)OC | inactive | – |
| CCCCCCCCCC[N+](C)(C)[O-] | inactive | – |
| CCCC[C@H]1CN(CC2CCOCC2)C(=O)OC12CCN(C1(C)CCN(C(=O)c3c(C)ncnc3C)CC1)CC2 | inactive | – |
| O=C(O)CC(O)(CC(=O)O)C(=O)O | inactive | – |
| NC(=Nc1ccccc1)Nc1ccccc1 | inactive | – |
| NC=O | inactive | – |
| CCCCC(CC)CO (centres undefined) | inactive | – |
| COc1ccc(OC(F)(F)F)cc1CN[C@H]1CCCN[C@H]1c1ccccc1 | inactive | – |
| CC(C)c1cccc(C(C)C)c1NC(=O)NS(=O)(=O)c1cc(C(C)(C)O)co1 | inactive | – |
| Cc1cc(Cc2ccc(N)c(C)c2)ccc1N | inactive | – |
| Cc1ccc(-c2cc(C(F)(F)F)nn2-c2ccc(S(N)(=O)=O)cc2)cc1 | inactive | – |
| O=C(NS(=O)(=O)/C=C/c1cccs1)c1ccc(F)cc1Br | inactive | – |
| C/C=C/C=C/C(=O)O | inactive | – |
| CCCCCCCC(=O)OC | inactive | – |
| O=C(O)c1[nH]n(-c2ccc(S(=O)(=O)O)cc2)c(=O)c1N=Nc1ccc(S(=O)(=O)O)cc1 | inactive | – |
| CCC(C)N(C)C(=O)c1cc2ccccc2c(-c2ccccc2Cl)n1 (centres undefined) | – | 26.8 µM (active) |
| CC(=O)OC1CC(C)OC(C)O1 (centres undefined) | inactive | – |
| Cc1cc(SC2=C(O)C[C@@](CCc3ccc(N)cc3)(C(C)C)OC2=O)c(C(C)(C)C)cc1CO | inactive | – |
| C#CC(O)C(CC)CCCC (centres undefined) | inactive | – |
| CC(=O)O | inactive | – |
| O=[Si]=O | inactive | – |
| O=C(Oc1ccccc1)c1cccc(C(=O)Oc2ccccc2)c1 | inactive | – |
| S=c1[nH]c2ccccc2s1 | – | 12.3 µM (active) |
| O=C1CCCCC1 | inactive | – |
| CN(C)C(=O)NC1(c2ccccc2)CCN(CCC[C@]2(c3ccc(Cl)c(Cl)c3)CCCN(C(=O)c3ccccc3)C2)CC1 | inactive | – |
| Cc1occc(=O)c1O | inactive | – |
| CCCCCCCCCCCCCCCCO | inactive | – |

read-out: Cytochrome P450 (CYP24A1_1), CYP24A1 (gene 1591); test: LTEA_HepaRG_CYP24A1_1: Life Technologies and Expression Analysis (LTEA) Assay for Cytochrome P450 (CYP24A1_1) using HepaRG (AID 2283671; active means hit-call score of the fitted dose curve at least 0.9, where 1 is the maximum; inactive means score below 0.9); details: mRNA level, 48 h; actives raise or lower the signal
Method: as §1, with “plate.LTEA_HepaRG_CYP24A1_1” for “plate.LTEA_HepaRG_MMP1”, “NR mediated metabolism.Data” for “Fibrosis.Data”, “LTEA_HepaRG_CYP24A1_1” for “LTEA_HepaRG_MMP1”, “LTEA_HepaRG_CYP24A1_1,” for “LTEA_HepaRG_MMP1,”, “cyp” for “protease”, “xenobiotic metabolism.” for “matrix metalloproteinase.”
as §2

| SMILES | outcome |
| --- | --- |
| CCCCCCCCCC[N+](C)(C)[O-] | inactive |
| CCCCC(CC)CO (centres undefined) | inactive |
| CCC(C)N(C)C(=O)c1cc2ccccc2c(-c2ccccc2Cl)n1 (centres undefined) | inactive |
| Cc1occc(=O)c1O | inactive |

tested on: not listed separately; test: CCTE_Padilla_ZF_144hpf_TERATOSCORE: (Legacy) CCTE's 144 Hour Post-fertilization zebrafish Assay Teratoscore, Padilla Lab (AID 2283679; active means hit-call score of the fitted dose curve at least 0.9, where 1 is the maximum; inactive means score below 0.9;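 on AC50: zebrafish embryos with chorions exposed by immersion from 6-8 hpf to 5 dpf with daily renewal; teratogenicity score from eye scoring of death hatching and malformations at 144 hpf; higher score means more developmental defects relative to DMSO baseline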); details: not given
In short: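 Larvae scored by eye at 144 hpf for death, hatching and malformations after a day in clean Hanks'. Before that, daily-renewed exposure at 80 uM (0.4% DMSO, 26C) from roughly 6-8 hpf through 5 dpf, 4 embryos per chemical.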

| SMILES | outcome | AC50 |
| --- | --- | --- |
| CCCCCCCCCC[N+](C)(C)[O-] | inactive | – |
| CCCC[C@H]1CN(CC2CCOCC2)C(=O)OC12CCN(C1(C)CCN(C(=O)c3c(C)ncnc3C)CC1)CC2 | inactive | – |
| NC=O | inactive | – |
| COc1ccc(OC(F)(F)F)cc1CN[C@H]1CCCN[C@H]1c1ccccc1 | – | 56.5 µM (active) |
| CC(C)c1cccc(C(C)C)c1NC(=O)NS(=O)(=O)c1cc(C(C)(C)O)co1 | inactive | – |
| Cc1cc(Cc2ccc(N)c(C)c2)ccc1N | – | 88.5 µM (active) |
| Cc1ccc(-c2cc(C(F)(F)F)nn2-c2ccc(S(N)(=O)=O)cc2)cc1 | – | 8.82 µM (active) |
| O=C(NS(=O)(=O)/C=C/c1cccs1)c1ccc(F)cc1Br | inactive | – |
| CCc1nc(N)nc(N)c1-c1ccc(Cl)cc1 | – | 64.5 µM (active) |
| CCC(C)N(C)C(=O)c1cc2ccccc2c(-c2ccccc2Cl)n1 (centres undefined) | – | 16.3 µM (active) |
| Cc1cc(SC2=C(O)C[C@@](CCc3ccc(N)cc3)(C(C)C)OC2=O)c(C(C)(C)C)cc1CO | – | 16.4 µM (active) |
| C#CC(O)C(CC)CCCC (centres undefined) | – | 21.2 µM (active) |
| CC(=O)O | inactive | – |
| O=[Si]=O | inactive | – |
| O=C(Oc1ccccc1)c1cccc(C(=O)Oc2ccccc2)c1 | – | 9.15 µM (active) |
| S=c1[nH]c2ccccc2s1 | – | 31.1 µM (active) |
| O=C1CCCCC1 | inactive | – |
